Source: the supplement of paper PMC8728848
This excerpt belongs to a sample that is enriched for the strongest signals.

Legend:
Experiment in all cases: glycan array binding signal (z-score within array); higher = stronger binding
Conditions in all cases: glycan notation: IUPAC condensed, linker removed
[1] = biological target: GalNAc(b1-3)Gal(a1-4)Gal(b1-4)GlcNAc(b1-3)Gal(b1-4)Glc
In short: (§1)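 Negative Z-scores can be read as non-binding. The Z-score is calculated within each array and then averaged across arrays of one protein sequence at different concentrations or buffers and across linkers. Arrays, 3228 in all, were curated from the Consortium for Functional Glycomics database and kept only where the protein sequence was available.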

[2] = biological target: GalNAc(b1-4)GlcNAc(b1-2)Man
In short: as §1

Glc(b1-4)Glc = biological target: Glc(b1-4)Glc
In short: as §1

[3] = biological target: GlcNAc(b1-2)Gal(b1-3)GalNAc
In short: as §1

[4] = biological target: GlcNAc(b1-2)[GlcNAc(b1-4)]Man(a1-3)[GlcNAc(b1-4)][GlcNAc(b1-2)[GlcNAc(b1-6)]Man(a1-6)]Man(b1-4)GlcNAc(b1-4)GlcNAc
In short: as §1

GlcNAc(b1-3)Gal(b1-4)Glc = biological target: GlcNAc(b1-3)Gal(b1-4)Glc
In short: as §1

[5] = biological target: GlcNAc(b1-3)Gal(b1-4)GlcNAc(b1-2)Man(a1-3)[GlcNAc(b1-3)Gal(b1-4)GlcNAc(b1-2)Man(a1-6)]Man(b1-4)GlcNAc(b1-4)GlcNAc
In short: as §1

[6] = biological target: GlcNAc(b1-3)Gal(b1-4)GlcNAc(b1-3)Gal(b1-4)GlcNAc(b1-2)[GlcNAc(b1-3)Gal(b1-4)GlcNAc(b1-3)Gal(b1-4)GlcNAc(b1-6)]Man(a1-6)[GlcNAc(b1-3)Gal(b1-4)GlcNAc(b1-3)Gal(b1-4)GlcNAc(b1-2)Man(a1-3)]Man(b1-4)GlcNAc(b1-4)[Fuc(a1-6)]GlcNAc
In short: as §1

[7] = biological target: GlcNAc(b1-3)Gal(b1-4)GlcNAc(b1-3)Gal(b1-4)GlcNAc(b1-3)Gal(b1-4)GlcNAc(b1-3)Gal(b1-4)GlcNAc(b1-2)Man(a1-3)[GlcNAc(b1-3)Gal(b1-4)GlcNAc(b1-3)Gal(b1-4)GlcNAc(b1-3)Gal(b1-4)GlcNAc(b1-3)Gal(b1-4)GlcNAc(b1-2)Man(a1-6)]Man(b1-4)GlcNAc(b1-4)GlcNAc
In short: as §1

[8] = biological target: GlcNAc(b1-3)Gal(b1-4)GlcNAc(b1-3)Gal(b1-4)GlcNAc(b1-3)GalNAc
In short: as §1

[9] = biological target: Neu5Ac(a2-3)Gal(b1-3)GalNAc(b1-3)Gal(a1-4)Gal(b1-4)Glc
In short: as §1

[10] = biological target: Neu5Ac(a2-3)Gal(b1-3)GlcNAc(b1-2)[Neu5Ac(a2-3)Gal(b1-3)GlcNAc(b1-4)]Man(a1-6)[Neu5Ac(a2-3)Gal(b1-3)GlcNAc(b1-2)Man(a1-3)]Man(b1-4)GlcNAc(b1-4)GlcNAc
In short: as §1

[11] = biological target: Neu5Ac(a2-3)Gal(b1-4)GlcNAc(b1-2)Man(a1-3)[Neu5Ac(a2-3)Gal(b1-4)GlcNAc(b1-2)Man(a1-6)]Man(b1-4)GlcNAc(b1-4)[Fuc(a1-6)]GlcNAc
In short: as §1

[12] = biological target: Neu5Ac(a2-3)Gal(b1-4)[Fuc(a1-3)]GlcNAc(b1-2)Man
In short: as §1

[13] = biological target: Neu5Ac(a2-3)Gal(b1-4)[Fuc(a1-3)]GlcNAc(b1-6)[Neu5Ac(a2-3)Gal(b1-3)]GalNAc
In short: as §1

[14] = biological target: Neu5Ac(a2-3)Gal(b1-4)[Fuc(a1-3)]GlcNAc6S
In short: as §1

[15] = biological target: Neu5Ac(a2-6)Gal(b1-4)GlcNAc
In short: as §1

[16] = biological target: Neu5Ac(a2-6)Gal(b1-4)GlcNAc(b1-2)Man(a1-3)[Gal(b1-4)GlcNAc(b1-2)Man(a1-6)]Man(b1-4)GlcNAc(b1-4)GlcNAc
In short: as §1

[17] = biological target: Neu5Ac(a2-6)Gal(b1-4)GlcNAc(b1-2)Man(a1-3)[Neu5Ac(a2-6)Gal(b1-4)GlcNAc(b1-2)Man(a1-6)]Man(b1-4)GlcNAc(b1-4)[Fuc(a1-6)]GlcNAc
In short: as §1

[18] = biological target: Neu5Ac(a2-6)Gal(b1-4)GlcNAc(b1-3)Gal(b1-4)GlcNAc(b1-3)Gal(b1-4)GlcNAc(b1-2)Man(a1-3)[Neu5Ac(a2-6)Gal(b1-4)GlcNAc(b1-3)Gal(b1-4)GlcNAc(b1-3)Gal(b1-4)GlcNAc(b1-2)Man(a1-6)]GalNAc
In short: as §1

[19] = biological target: Neu5Ac(a2-6)Gal(b1-4)GlcNAc(b1-3)[Neu5Ac(a2-6)Gal(b1-4)GlcNAc(b1-6)]GalNAc
In short: as §1

[20] = biological target: Neu5Ac(a2-8)Neu5Ac(a2-3)Gal(b1-3)GalNAc(b1-4)[Neu5Ac(a2-8)Neu5Ac(a2-3)]Gal(b1-4)Glc
In short: as §1

[21] = biological target: Neu5Ac(a2-8)Neu5Ac(a2-3)[Gal(b1-3)GalNAc(b1-4)]Gal(b1-4)Glc
In short: as §1

[22] = biological target: Neu5Ac(b2-6)Gal(b1-4)GlcNAc
In short: as §1

[23] = biological target: Neu5Gc(a2-8)Neu5Gc(a2-3)Gal(b1-4)GlcNAc(b1-3)Gal(b1-4)GlcNAc
In short: as §1

B1: Agalectin (Anopheles gambiae) (protein)
chain: MSNRPFTAKFPRYPENGDEVFIRGKLKDDAKSFSVNFCLPRPAQVAEHQTPPYIALHFKTIYDERDDTSRVVLNWKNLQWQQEEVLDNYWHVDRSQTFRVVFRLHEDCIKVFVNSVDHPPDYQFPVQLPLDQIESIELWDDVEHVEEISFRYDNGNSY
For B1, the “glycan array binding signal (z-score)” value [1] was 0.038, the “glycan array binding signal (z-score)” value [2] was 0.499 and the “glycan array binding signal (z-score)” value (Glc(b1-4)Glc) was -0.613. The “glycan array binding signal (z-score)” value [3] was -1.34, the “glycan array binding signal (z-score)” value [4] was -0.389 and the “glycan array binding signal (z-score)” value (GlcNAc(b1-3)Gal(b1-4)Glc) was -0.291. For the same binder, the “glycan array binding signal (z-score)” value [5] was -0.912, the “glycan array binding signal (z-score)” value [6] was 3.5 and the “glycan array binding signal (z-score)” value [7] was 3.07. The “glycan array binding signal (z-score)” value [8] was -0.362, the “glycan array binding signal (z-score)” value [9] was 0.518 and the “glycan array binding signal (z-score)” value [10] was 0.945. The “glycan array binding signal (z-score)” value [11] was -0.933, the “glycan array binding signal (z-score)” value [12] was 0.193 and the “glycan array binding signal (z-score)” value [13] was 3.95. For the same binder, the “glycan array binding signal (z-score)” value [14] was 3.86, the “glycan array binding signal (z-score)” value [15] was 0.241 and the “glycan array binding signal (z-score)” value [16] was -0.321. The “glycan array binding signal (z-score)” value [17] was 5.84, the “glycan array binding signal (z-score)” value [18] was 2.96 and the “glycan array binding signal (z-score)” value [19] was -0.501. The “glycan array binding signal (z-score)” value [20] was 0.647, the “glycan array binding signal (z-score)” value [21] was -0.464 and the “glycan array binding signal (z-score)” value [22] was -0.879. For the same binder, the “glycan array binding signal (z-score)” value [23] was 0.981.
